The campaign covered roughly 360,000 compounds. About 1,500 (0.42%) were called active. This is one part of a sample in which actives are shown more often than they occur. Values without a mark were called inactive. Cut-off read from the data, not from the text of the source: active = inhibition above about 8.5%; inactive = the rest.

This assay deals with HIV-1 gp120 / PG9 antibody interaction. Put plainly: binders of HIV-1 gp120 antibody PG9, primary screen, biochemical, TR-FRET (AID 624416). The settings on record: TR-FRET gp120-PG9 antibody binding; at 6.7 µM; hits give high values. A general note: In TR-FRET formats the signal depends on donor and acceptor labels being close together.
As to `CSc1ncccc1C(=O)NCc1ccccc1Cl`, the inhibition (commonly the relative decrease from the control value, in per cent) is -1.41%.

`O=C1[C@@H](c2ccccc2)[C@@H](c2ccccc2)N1c1ccccc1`: the inhibition is -1.27%.

In the case of `N#Cc1c(-c2cccs2)nc(SCC(=O)c2ccc(Br)cc2)[nH]c1=O`, the inhibition is 23.5% (active).

Turning to `O=C(N=C1SC2CS(=O)(=O)CC2N1Cc1ccccc1)c1ccccc1` (configuration not stated), the inhibition is 34% (active).

`Cc1cc2c(cc1C)N1C(=O)c3cc4ccccc4cc3NC(=O)C1C(=O)N2` (configuration not stated): the inhibition is 9.79% (active).

Turning to `CC(C)(C)n1nc(C2CC2)c(Br)c1NC(=O)c1ccccc1F`, the inhibition is 0.97%.

In the case of `O=C(Nc1ccn(Cc2ccccc2F)n1)c1ccc(COc2ccc(Cl)cc2Cl)o1`, the inhibition is 1.3%.

In the case of `Cc1nn(C)cc1C(=O)Nc1ccccc1Br`, the inhibition was -1.45%.

For `Cc1[nH]c2ccccc2c1SCC(=O)Nc1nccs1`, the inhibition was -0.77%.

For the molecule `N#CC1=C(N)Oc2[nH]c(=S)[nH]c(=O)c2C12C(=O)Nc1ccccc12` (configuration not stated), the inhibition was -2.89%.

As for `CCOc1ccccc1C(=O)N1CCC[C@@H]1C(=O)N1CCC[C@H]1C(=O)NCc1ccccc1`, the inhibition is 2.14%.

Regarding `CCOc1cc2ccccc2cc1C(=O)Nc1ccccn1`, the inhibition was 12.2% (active).

Consider `CC(C)c1ccc(S(=O)(=O)N2CCN(C(=O)CN3C(=O)NC(C)(c4ccccc4)C3=O)CC2)cc1` (configuration not stated), for which the inhibition is -0.6%.

Turning to `C[C@@H](CN1C2=NC[C@@H](Cc3ccccc3)N2C[C@H]1Cc1ccc(O)cc1)NC(=O)CCC1CCCCC1`, the inhibition is -0.86%.

Turning to `Cc1cc(Nc2cccc(C)c2C)n2ncnc2n1`, the inhibition is 0.14%.

As for `COc1cccc(CC(=O)N2CCN(C(=O)C(=O)c3cccc(C(F)(F)F)c3)CC2)c1`, the inhibition was 0.18%.

On to `Cc1cc2c3ccccc3[nH]c(=O)n2n1`, for which the inhibition is 0.66%.

`COC(=O)[C@]12C[C@H](CC(=O)NCc3ccc(OC)c(OC)c3)C(=O)N(Cc3ccccc3)C1=C[C@H](C(C)C)O[C@@H]2C1CC1`: the inhibition is -0.45%.

Take `C#CC(C)(C)NC(=O)c1cnc(-c2ccccc2)nc1-c1ccccc1`: the inhibition is -1.56%.

Take `C=CCn1c(=NC(=O)c2cccs2)sc2cc(NC(C)=O)ccc21`: the inhibition is 10.5% (active).

On to `O=C(C1=C(O)C(=O)N(Cc2ccccc2)C1c1cccnc1)c1ccco1` (configuration not stated), for which the inhibition is 7.52%.

For the molecule `O=C(Nc1ccccc1F)c1ccccc1-c1ccccc1`, the inhibition is -1.32%.

Turning to `COc1cccc(-n2c(SCC(=O)c3c[nH]c4ccccc34)nc3ccccc3c2=O)c1`, the inhibition is 35.5% (active).

Regarding `OC(c1ccccc1)(c1ccccc1)C1CCN(CCCOc2ccc(-c3ccsc3)cc2)CC1`, the inhibition was 1.88%.

Turning to `Nc1nc2c(ncn2[C@@H]2O[C@H](C(=O)N[C@@H](Cc3ccccc3)C(=O)NCc3ccccc3)[C@@H](O)[C@H]2O)c(=O)[nH]1`, the inhibition was 0.08%.

In the case of `C=CCN1C(=O)N(Cc2ccccc2)c2ccccc2S1(=O)=O`, the inhibition is -0.26%.

As to `COC(=O)C1=C(C)N(Cc2ccccc2C(F)(F)F)C(=NCc2ccc(C(F)(F)F)cc2)NC1c1ccc(F)cc1` (configuration not stated), the inhibition is -2.66%.

`Cc1csc(SCC(=O)Nc2ccc(C)c(S(=O)(=O)N(C)C)c2)n1`: the inhibition is -0.14%.

Regarding `CCN(CC)CCNC(=O)c1ccc(NS(=O)(=O)c2ccc3c(c2)OCCO3)cc1`, the inhibition is -1.11%.

As for `COCc1cc(N2CCN(C(=O)OC(C)(C)C)C[C@@H]2C)ccc1N1CCN(Cc2ccccc2)[C@H](C)C1`, the inhibition was 0.37%.

On to `CCN(CC)S(=O)(=O)c1ccc2[nH]cc(C(=O)NCCc3ccccc3)c(=O)c2c1`, for which the inhibition was -0.32%.

In the case of `Nc1ncnc2c1ncn2C1OC(CO)CC1O` (configuration not stated), the inhibition is -0.46%.

Regarding `Cc1nnc(OCC(=O)NCCC2=CCCCC2)c2ccccc12`, the inhibition was -0.11%.

Turning to `CCOc1cccc(NC(=O)Cn2nc(-c3ccc4c(c3)OCCO4)ccc2=O)c1`, the inhibition was 9.11% (active).

Turning to `CCOc1cc(C2C(C(=O)c3ccco3)=C(O)C(=O)N2Cc2ccccc2)ccc1O` (configuration not stated), the inhibition is 0.36%.

Consider `N#Cc1ccccc1Sc1ccccc1C(=O)OCC(=O)NC1CCCCC1`, for which the inhibition was 33% (active).

With `CC(C)C[C@H](NC(=O)CC1CCCC1)C(=O)N1CCC[C@H]1C(=O)NCc1ccccc1`, the inhibition was -0.84%.

For `C=CC1=CCN(S(=O)(=O)C(C)(C)C)[C@@H]1CCO`, the inhibition is 0.76%.

For the molecule `CCOC(=O)CNC(=O)N(C)[C@H]1C[C@H]2c3[nH]c4c(-c5ccc6c(c5)OCO6)cccc4c3CCN2C(=O)[C@H]1[C@H](C)O`, the inhibition was -0.88%.

Regarding `O=C(O)Cn1cnc2c(NCc3ccccc3)ncnc21`, the inhibition was 1.02%.

Take `CC(OC(=O)c1ccc(-n2cnnn2)cc1)C(=O)NCc1ccccc1` (configuration not stated): the inhibition is 1.87%.

As for `N#Cc1cccc(C(=O)NCC2CCN(C(=O)C(=O)c3cc4ccccc4o3)CC2)c1`, the inhibition was -0.57%.

For `COc1ccc(NC(=O)N(C)C[C@@H]2OCCCC[C@@H](C)Oc3ccc(NC(=O)NC4CCCCC4)cc3C(=O)N([C@H](C)CO)C[C@@H]2C)cc1`, the inhibition is -0.95%.

For the molecule `O=C(COc1ccc2c3c(c(=O)oc2c1)CCC3)NC1CCCCC1`, the inhibition was -0.41%.

On to `C[C@@H]1CN([C@H](C)CO)C(=O)CCCn2cc(nn2)CO[C@H]1CN(C)C(=O)Nc1ccc(N2CCCCC2)cc1`, for which the inhibition is -2.61%.

With `C=CCN=C1NC(c2ccccc2)C(C(=O)OC)=C(C)N1Cc1ccc(C(F)(F)F)cc1` (configuration not stated), the inhibition is -0.19%.

Take `CCOC(=O)C1=C(C(=O)OCC)C2N(Cc3ccc(C#N)cc3)c3ccccc3[C@@]23C[C@@H](C(=O)OC)N(S(=O)(=O)c2ccc(F)cc2)C3=N1` (some centres not stated): the inhibition was -0.21%.

Take `COc1ccc(Sc2ccc(NC(=O)c3cccc(Cl)c3)cc2C#N)cc1`: the inhibition was -1.17%.

For the molecule `COc1ccc(CNS(=O)(=O)c2cc(Br)ccc2Br)cc1`, the inhibition is 0.06%.

In the case of `CC[C@H](NC(=O)[C@H](Cc1ccccc1)NC(=O)[C@H]1O[C@@H](n2cnc3c(=O)[nH]c(N)nc32)[C@H](O)[C@@H]1O)c1ccccc1`, the inhibition was 1.17%.

Consider `CC(=O)N1C[C@@H](CO)[C@@H](N(C)C(=O)C(C)(C)C)C[C@H]1c1ccccc1Br`, for which the inhibition is 0.03%.

As to `Cc1nc(-c2ccccc2)sc1-c1nc(-c2ccccc2)ncc1S(=O)(=O)c1ccccc1`, the inhibition was 10.9% (active).

`CCOc1cc(NC(=O)c2ccccc2C(=O)O)c(OCC)cc1NC(=O)c1ccccc1F`: the inhibition was -7.45%.

For the molecule `C=CCn1c(SCC(=O)Nc2ccc(NC(C)=O)cc2)nc2sc(C)c(C)c2c1=O`, the inhibition was 1.19%.

Take `O=C(NN=Cc1ccco1)C(=O)Nc1ccc(Cl)c([N+](=O)[O-])c1`: the inhibition was -2.26%.

On to `C[C@H](O)[C@@H]1C(=O)N2CCc3c([nH]c4c(-c5ccc6c(c5)OCO6)cccc34)[C@@H]2C[C@@H]1N(C)C(=O)c1ccco1`, for which the inhibition is -1.4%.

Take `COc1ccc(-c2csc(NC(=O)c3ccc(N4C(=O)CCC4=O)cc3)n2)cc1OC`: the inhibition is 8.78% (active).

For `CC1CCN(C(=O)c2ncn3c2C(=O)N[C@@H](C)C3)CC1`, the inhibition was -0.93%.

For the molecule `CC(C)N(c1ccccc1)c1ncnc(NCCC(=O)O)c1[N+](=O)[O-]`, the inhibition is -1.67%.

Turning to `COCCCN1C(=O)C(=O)/C(=C(/O)c2ccc3c(c2)CC(C)O3)C1c1cccnc1` (configuration not stated), the inhibition was 3.22%.

Consider `COc1ccccc1Cc1c(-c2ccc(F)cc2)nc2ccc(C)cn12`, for which the inhibition was 1.73%.

Consider `O=C(N=C1SC2CS(=O)(=O)CC2N1c1ccccc1)c1ccccc1` (configuration not stated), for which the inhibition was -0.55%.

As to `CCOc1ccc(C(=O)COC(=O)c2ccc(-n3cnnn3)cc2)cc1`, the inhibition is 11.4% (active).

For `O=C(C(=O)N1CCC(CNS(=O)(=O)Cc2ccccc2)CC1)c1cc2ccccc2o1`, the inhibition was 0.63%.

For `COCCNC(=O)c1ccccc1-c1nc(-c2ccccc2Cl)no1`, the inhibition was -2.1%.

Regarding `O=C(O)CCC(=O)Nc1nc2ccc([N+](=O)[O-])cc2s1`, the inhibition is 9.53% (active).

In the case of `COC(=O)c1c(-c2ccc(OC)cc2)c2c(c3c4ccccc4n(S(=O)(=O)c4ccc(C)cc4)c13)C(=O)N(C)C2`, the inhibition was 0.17%.

Consider `COC(=O)c1cc2c(c3c4cc(F)ccc4n(S(=O)(=O)c4ccccc4)c13)C(=O)N(Cc1ccccc1OC)C2`, for which the inhibition was 0.8%.

With `COc1cccc(CNC(=O)[C@H]2CCCN2C(=O)[C@H]2CCCN2C(=O)c2cc(F)cc(F)c2)c1`, the inhibition was -0.29%.

As to `O=C(NCc1ccccc1)[C@H]1CCCN1C(=O)[C@H]1CCCN1C(=O)N1CCOCC1`, the inhibition was -0.88%.

On to `C#CCN([C@@H](C)C(=O)OCC)S(=O)(=O)c1ccc(Br)cc1F`, for which the inhibition is -1.25%.

With `CCOC(=O)/C=C/c1ccccc1O`, the inhibition was 0.44%.

Consider `COc1ccc(CCNC(=O)CSc2nnc3ccc(-c4ccncc4)nn23)cc1`, for which the inhibition was -1.52%.

As to `CC(=O)Nc1ccc(C(=O)CSc2nc3ccc(C)cc3[nH]2)cc1`, the inhibition is -0.81%.

Turning to `O=C(COC(=O)c1ccccc1Cl)NC1CCCCCCC1`, the inhibition is -1.4%.

For the molecule `COC(=O)C1=C(C)N(Cc2ccccc2C(F)(F)F)C(=NCc2ccc(OC)cc2)NC1c1cccc(C(F)(F)F)c1` (configuration not stated), the inhibition was 24.9% (active).

In the case of `O=C(Oc1ccccc1)Oc1ccc2c(c1)oc(=O)c1ccccc12`, the inhibition was 28.2% (active).

`COC(=O)C1=CN(Cc2ccc(OC)cc2)C=C(C(=O)OC)C1c1ccc(O)c(OC)c1`: the inhibition was -1.15%.

With `CC(=NNC(N)=O)c1ccc(Cl)c(-n2cccc2)c1`, the inhibition was 0.53%.

As for `CC(=O)Nc1ccc(Nc2nc3c(S(=O)(=O)c4ccc(C)c(C)c4)nnn3c3ccccc23)cc1`, the inhibition is 1.78%.

Take `Cc1c(-c2ccccc2)nc(N)c(C#N)c1-c1cccs1`: the inhibition is 12.2% (active).

With `COc1cc(NC(=O)c2ccc(-c3csc(C)n3)cc2)c(OC)cc1Cl`, the inhibition is -0.71%.

For the origin of these results see PubChem BioAssay AID624416 (The Scripps Research Institute Molecular Screening Center, 2012).
